Inconclusive results are not listed. The source made the active and inactive calls. Calls follow the shape of the dose curve; as a rule, active = well fitted inhibition curve with a large enough effect; inconclusive = small, poorly fitted or top-dose-only effect; inactive = no such curve, though single readings can be large or run the other way.
These compounds were tested against Cytochrome P450 3A4 (Homo sapiens) (UniProt P08684) (assay: qHTS Assay for Inhibitors and Substrates of Cytochrome P450 3A4 (AID 884; also: nearly all actives have a fitted effect of over 50% in size)). Details: recombinant CYP3A4, Luciferin-PPXE luminescence; series mostly up to 57.1 µM.
Procedure, shortened: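 Luminescent readout of luciferin produced by CYP3A4 (20 nM) dealkylation of Luciferin-PPXE, 25 uM (its KM). NADPH-driven reaction ran 60 min at RT after 10 min compound preincubation; data scaled to 57 uM ketoconazole as 100% inhibition.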
Potency is read from the fitted curve at half-maximal effect.

Sequence of Cytochrome P450 3A4 (Homo sapiens) (P08684 whole entry, looked up): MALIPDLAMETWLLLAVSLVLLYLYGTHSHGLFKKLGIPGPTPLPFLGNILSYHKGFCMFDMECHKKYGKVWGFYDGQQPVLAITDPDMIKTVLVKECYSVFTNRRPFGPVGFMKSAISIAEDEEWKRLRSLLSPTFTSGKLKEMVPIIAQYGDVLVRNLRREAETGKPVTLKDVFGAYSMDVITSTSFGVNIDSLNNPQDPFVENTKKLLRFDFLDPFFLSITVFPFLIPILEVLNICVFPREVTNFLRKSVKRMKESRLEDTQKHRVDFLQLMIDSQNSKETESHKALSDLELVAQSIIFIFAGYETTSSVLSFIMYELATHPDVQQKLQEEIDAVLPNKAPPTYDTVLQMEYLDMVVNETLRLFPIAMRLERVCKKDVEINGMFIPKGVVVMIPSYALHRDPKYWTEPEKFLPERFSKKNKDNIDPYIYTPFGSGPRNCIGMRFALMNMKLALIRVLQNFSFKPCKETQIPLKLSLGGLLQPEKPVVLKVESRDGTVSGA

Potency, active:
COC(=O)c1ccc(C(NC(=O)OCc2ccccc2)/C(F)=C/[C@@H](C)C(=O)NCc2nc3ccccc3s2)cc1 (stereo not given in full) 7.94 µM
COC(=O)c1ccc(C(NC(=O)OCc2ccccc2)/C(F)=C/[C@@H](C)C(=O)NCc2ccc(-c3ccccc3)cc2)cc1 (stereo not given in full) 3.98 µM
CC1(C(=O)NCCc2c[nH]c3ccccc23)C=CCN1C(=O)c1ccccc1 (stereo not given) 10 µM
COC(=O)c1ccc(C(/C=C/[C@@H](C)C(=O)NCc2cc(C)n(C)n2)NC(=O)OCc2ccccc2)cc1 (stereo not given in full) 2 µM
COC(=O)c1ccc(C(NC(=O)OCc2ccccc2)/C(=C/[C@@H](C)C(=O)NC2CCCCC2)c2cccnc2)cc1 (stereo not given in full) 1.26 µM
C[C@H](NC(=O)[C@@H]1C[C@H]1[C@@H](NC(=O)OCc1ccccc1)c1ccccc1)c1ccccc1 12.6 µM
COC(=O)c1ccc(C(NC(=O)OCc2ccccc2)/C(C)=C/[C@@H](C)C(=O)NCc2cc(F)cc(F)c2)cc1 (stereo not given in full) 3.16 µM
COC(=O)c1ccc(C(NC(=O)OCc2ccccc2)/C(=C/[C@@H](C)C(=O)NCc2ccc(-c3ccccc3)cc2)c2cccnc2)cc1 (stereo not given in full) 0.794 µM
COC(=O)c1ccc(C(NC(=O)OCc2ccccc2)/C(F)=C/[C@@H](C)C(=O)NCc2cccnc2)cc1 (stereo not given in full) 1.26 µM
CC(=O)N1[C@H](C)C=C[C@]1(Cc1ccccc1)C(=O)NCCN1CCOCC1 12.6 µM
CN(C)C(=O)[C@H]1C[C@@H]1[C@H](NC(=O)OCc1ccccc1)c1ccccc1 7.94 µM
CCCCCCN(C(=O)CCCCCN1C(=O)NC(c2ccccc2-c2ccccc2)C(C(=O)OCc2ccccc2)=C1C)C(C(=O)NCCCC)c1ccc(OCC(=O)OC)c(C(=O)OC)c1 (stereo not given) 6.31 µM
COC(=O)c1ccc(C(NC(=O)OCc2ccccc2)/C(C)=C/[C@@H](C)C(=O)NC2CCCCC2)cc1 (stereo not given in full) 2 µM
COC(=O)c1ccc(C(NC(=O)OCc2ccccc2)/C(C)=C/[C@@H](C)C(=O)NCc2nc3ccccc3s2)cc1 (stereo not given in full) 3.98 µM
COC(=O)c1ccc(C(NC(=O)OCc2ccccc2)/C(F)=C/[C@@H](C)C(=O)NCCN2CCOCC2)cc1 (stereo not given in full) 3.98 µM
CCCCNC(=O)C(c1ccc(-c2ccccc2)cc1)N(CCN1CCOCC1)C(=O)CCCCCN1C(=O)NC(c2ccc([N+](=O)[O-])cc2)C(C(=O)OCc2ccccc2)=C1C (stereo not given) 2.51 µM
COC(=O)c1ccc(C(NC(=O)OCc2ccccc2)/C(C)=C/[C@@H](C)C(=O)N2CCN(C)CC2)cc1 (stereo not given in full) 1.26 µM
COC(=O)c1ccc(C(/C=C/[C@@H](C)C(=O)NCc2ccccc2)NC(=O)OCc2ccccc2)cc1 (stereo not given in full) 5.01 µM
COC(=O)c1ccc(C(NC(=O)OCc2ccccc2)/C(=C/[C@@H](C)C(=O)N(C)Cc2ccccc2)c2cccnc2)cc1 (stereo not given in full) 2 µM
C[C@]1(C(=O)NCCc2c[nH]c3ccccc23)C=C[C@@H](Cc2ccccc2)N1C(=O)c1ccccc1 1.58 µM
COC(=O)c1ccc(C(NC(=O)OCc2ccccc2)/C(C)=C/[C@@H](C)C(=O)NCc2cc(C)on2)cc1 (stereo not given in full) 2 µM
CC(=O)N1[C@H](Cc2ccccc2)C=C[C@]1(C)C(=O)NCc1ccc(C)o1 7.94 µM
CC(=O)N1[C@H](Cc2ccccc2)C=C[C@]1(C)C(=O)NCCN1CCOCC1 15.8 µM
CNC(=O)[C@@]1(Cc2ccccc2)C=C[C@@H](C)N1C(=O)OC 12.6 µM
COC(=O)c1ccc(C(/C=C/[C@@H](C)C(=O)N[C@H](C)CO)NC(=O)OCc2ccccc2)cc1 (stereo not given in full) 15.8 µM
COC(=O)c1ccc(C(NC(=O)OCc2ccccc2)/C(=C/[C@@H](C)C(=O)NCCc2c[nH]c3ccccc23)c2cccnc2)cc1 (stereo not given in full) 1.58 µM
COC(=O)c1ccc(C(NC(=O)OCc2ccccc2)/C(=C/[C@@H](C)C(=O)NCc2cc(C)on2)c2cccnc2)cc1 (stereo not given in full) 1.58 µM
COC(=O)c1ccc(C(NC(=O)OCc2ccccc2)/C(F)=C/[C@@H](C)C(=O)NCc2cc(C)on2)cc1 (stereo not given in full) 2.51 µM
CC(C)CC1(C(=O)NCC2CC2)C=CCN1C(=O)c1ccccc1 (stereo not given) 15.8 µM
COC(=O)[C@H](Cc1ccccc1)NC(=O)[C@]1(C)C[C@H]1[C@H](NC(=O)OCc1ccccc1)c1ccccc1 2 µM
COC(=O)c1ccc(C(NC(=O)OCc2ccccc2)/C(=C/[C@@H](C)C(=O)NCc2nc3ccccc3n2C)c2cccnc2)cc1 (stereo not given in full) 2 µM
COC(=O)[C@H](Cc1ccccc1)NC(=O)[C@@]1(C)C[C@@H]1[C@@H](NC(=O)OCc1ccccc1)c1ccccc1 2 µM
COC(=O)c1ccc(C(NC(=O)OCc2ccccc2)/C(=C/[C@@H](C)C(=O)N(C)C)c2cccnc2)cc1 (stereo not given in full) 5.01 µM
COC(=O)CNC(=O)C1(C)C=CCN1C(=O)c1ccccc1 (stereo not given) 39.8 µM
COCCNC(=O)[C@H](C)/C=C(\c1cccnc1)C(NC(=O)OCc1ccccc1)c1ccc(C(=O)OC)cc1 (stereo not given in full) 5.01 µM
CCCCCCN(C(=O)CCCCCN1C(=O)NC(c2ccc(C(C)(C)C)cc2)C(C(=O)OCc2ccccc2)=C1C)C(C(=O)NCCCC)c1ccc(OCC(=O)OC)c(C(=O)OC)c1 (stereo not given) 1.26 µM
CCCC[C@@H]1C[C@H]1[C@@H](NP(=O)(c1ccccc1)c1ccccc1)c1ccccc1OC 3.98 µM
COC(=O)c1ccc(C(NC(=O)OCc2ccccc2)/C(=C/[C@@H](C)C(=O)NCC2CC2)c2cccnc2)cc1 (stereo not given in full) 2 µM
C[C@@H]1C=C[C@](Cc2ccccc2)(C(=O)NCC2CC2)N1C(=O)c1ccccc1 12.6 µM
CC(=O)N1[C@H](C)C=C[C@]1(Cc1ccccc1)C(=O)NCc1cc(F)cc(C(F)(F)F)c1 3.16 µM
